The record followed here is PubChem BioAssay.

Test [1] is described as follows: viability loss in pontine glioma line – cell-based, SU-DIPG-XVII, MIPE5.0, CellTiter-Glo, qHTS, dose response (AID 1347060; cut-off not given, nearly all actives have AC50 up to about 26 µM;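 for AC50: cells exposed to compound for 48 hours before viability readout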). Conditions: CellTiter-Glo ATP luminescence. Background: Cellular ATP, detected with luciferase, serves as a proxy for viable cell number.
Test [2] is described as follows: viability loss in pontine glioma line – cell-based, SU-DIPG-XIII, MIPE5.0, CellTiter-Glo, qHTS, dose response (AID 1347064; cut-off not given, nearly all actives have AC50 up to about 23 µM). The note with it: CellTiter-Glo ATP luminescence.
The nature of test [3]: JHH-DIPG-1 glioma cell viability, MIPE5.0 library, CellTiter-Glo luminescence, qHTS (AID 1347067; cut-off not given, nearly all actives have AC50 up to about 26 µM;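 note: cells exposed to compound for 48 hours before readout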). The note with it: JHH-DIPG-1 glioma viability, CellTiter-Glo ATP luminescence.
Test [4] in a line: growth inhibition of DIPG cells – cell-based, MIPE5.0 library, qHTS (AID 1347068; cut-off not given, nearly all actives have IC50 up to about 30 µM;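 for IC50: cells exposed to compound for 48 hours before viability readout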). The note with it: SU-DIPG-XXV viability. Background: In qHTS, concentration-response curves come from the screen itself.
Test [5] is described as follows: viability loss with induced miR-34 in A549 – imaging, A549 dox-inducible miR-34, nuclei and caspase counts, primary screen (AID 1347080;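 active = compounds whose cell count with miR-34 switched on is under 0.7 times the count with it off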). Conditions: A549 miR-34 inducible, Hoechst nuclei count, 48 h.
The nature of test [6]: MELAS cybrid and Rieske KO viability enhancers – cell-based, MELAS cybrids, Rieske KO mouse fibroblasts, CellTiter-Glo, primary screen (AID 1508586;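 active = mean z-score across replicates of 1.96 or higher in either the MELAS or the Rieske mutant cell line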;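 note: z relative to plate mean and SD of compound and empty wells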). Conditions: low glucose.
Test [7] can be described thus: viability loss in pontine glioma line – cell-based, SU-DIPG-XXV, MIPE5.0, CellTiter-Glo, qHTS, dose response (AID 1347065; cut-off not given, nearly all actives have AC50 up to about 26 µM;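 note: cells exposed to compound for 48 hours before ATP readout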). The note with it: CellTiter-Glo ATP luminescence.
The nature of test [8]: drug combination growth inhibition, ovarian cancer – cell-based, oncology-focused library, rucaparib conditional, profiling panel (AID 1508598). Conditions: patient-derived ovarian cancer cells, CellTiter-Glo viability, 144 h, stronger effect = lower value.
[9] abbreviates: stronger effect = lower value, cell number ratio, induced over uninduced.
The mark [10] stands for this setting: measured here: relative caspase fold change +Dox/-Dox.
Setting [11] is: measured here: total cells with miR-34 induction, stronger effect = lower value.
The mark [12] stands for this setting: measured here: total cells without miR-34 induction.
The mark [13] stands for this setting: MELAS cybrid survival, CellTiter-Glo 48 h, stronger effect = higher value.
Setting [14] is: Rieske KO mouse fibroblast survival, CellTiter-Glo 72 h.

Records with an inconclusive call do not appear. Active and inactive are the calls of the source.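 Rule for the calls, unless noted: active = normalized viability below 100% at a tested concentration; inactive = the rest.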

As usually defined, the IC50 is the point on the concentration scale where inhibition reaches its midpoint. The AC50 is the concentration giving half of the maximal activity seen. What is called viability is a read-out of living cells in per cent, often relative to untreated cells.

In the case of `Cc1c(F)cc(C(=O)NC2CC2)cc1-c1ccc(C(=O)NCC(C)(C)C)cn1`, the outcome in test [1], in test [2], in test [3] and in test [4] was inactive. The fold change in test [5] (setting [9]) is 0.832 (inactive); in test [5] (setting [10]), 0.447. Besides, the cell count in test [5] (setting [11]) came out at 7400; in test [5] (setting [12]) it was 8890. Besides, the z-score in test [6] (setting [13]) is -0.46 (inactive); in test [6] (setting [14]), 0.488.
`CONC(=O)Nc1ccc(-c2sc3c(c2CN(C)Cc2ccccc2)c(=O)n(-c2ccccc2)c(=O)n3Cc2c(F)cccc2F)cc1`: the call in test [1], in test [2] and in test [4] was inactive.
Consider `CS(=O)(=O)c1ccc([C@@H](CC2CCCC2)C(=O)Nc2nccs2)cc1`, for which the outcome in test [1], in test [2] and in test [3] was inactive. Besides, the IC50 in test [4] is 13.2 µM (active).
Take `COc1cc(-c2cc(-c3ccc(N4CCNCC4)cc3)cnc2C)cc(OC)c1OC`: the compound was classed as inactive in test [1], in test [2] and in test [4].
For `CCS(=O)(=O)c1ccc2oc(-c3ccc4ccccc4c3)nc2c1`, the compound was classed as inactive in test [1], in test [2] and in test [4].
Turning to `Cc1cccc(Nc2nc(N[C@@H]3CCCC[C@@H]3N)ncc2C(N)=O)c1`, the half-maximal activity concentration (AC50) in test [1] and in test [7] was 18.6 µM (active) in each case.
For the compound `Cn1cc(-c2ccc3c(c2)CCN3C(=O)Cc2cccc(C(F)(F)F)c2)c2c(N)ncnc21`, the call in test [1], in test [2], in test [3] and in test [4] was inactive. The fold change was 0.811 (inactive) in test [5] (setting [9]) and 0.484 in test [5] (setting [10]). Further, the cell count in test [5] (setting [11]) is 4720; in test [5] (setting [12]), 5820. In addition, the z-score was -0.412 (inactive) in test [6] (setting [13]) and -1.76 in test [6] (setting [14]). Also, the viability in test [8] (at 0.000305 µM, OCI-C5x cells, with rucaparib 10 µM, 100% = cells with rucaparib alone) is 120% (inactive); in test [8] (at 0.000305 µM, OCI-C5x cells, without rucaparib), 118% (inactive); in test [8] (at 0.000305 µM, OCI-P5x cells, with rucaparib 20 µM, 100% = cells with rucaparib alone), 89.4% (active); in test [8] (at 0.000305 µM, OCI-P5x cells, without rucaparib), 96.4% (active); in test [8] (at 0.00122 µM, OCI-C5x cells, with rucaparib 10 µM, 100% = cells with rucaparib alone), 116% (inactive); in test [8] (at 0.00122 µM, OCI-C5x cells, without rucaparib), 114% (inactive). The viability was 90.8% (active) in test [8] (at 0.00122 µM, OCI-P5x cells, with rucaparib 20 µM, 100% = cells with rucaparib alone); 99.7% (active) in test [8] (at 0.00122 µM, OCI-P5x cells, without rucaparib); 116% (inactive) in test [8] (at 0.00488 µM, OCI-C5x cells, with rucaparib 10 µM, 100% = cells with rucaparib alone); 115% (inactive) in test [8] (at 0.00488 µM, OCI-C5x cells, without rucaparib); 92.8% (active) in test [8] (at 0.00488 µM, OCI-P5x cells, with rucaparib 20 µM, 100% = cells with rucaparib alone); 101% (inactive) in test [8] (at 0.00488 µM, OCI-P5x cells, without rucaparib). In addition, the viability in test [8] (at 0.0195 µM, OCI-C5x cells, with rucaparib 10 µM, 100% = cells with rucaparib alone) is 107% (inactive); in test [8] (at 0.0195 µM, OCI-C5x cells, without rucaparib), 114% (inactive); in test [8] (at 0.0195 µM, OCI-P5x cells, with rucaparib 20 µM, 100% = cells with rucaparib alone), 98% (active); in test [8] (at 0.0195 µM, OCI-P5x cells, without rucaparib), 107% (inactive); in test [8] (at 0.0781 µM, OCI-C5x cells, with rucaparib 10 µM, 100% = cells with rucaparib alone), 106% (inactive); in test [8] (at 0.0781 µM, OCI-C5x cells, without rucaparib), 113% (inactive). For the same compound, the viability in test [8] (at 0.0781 µM, OCI-P5x cells, with rucaparib 20 µM, 100% = cells with rucaparib alone) was 88% (active); in test [8] (at 0.0781 µM, OCI-P5x cells, without rucaparib), 101% (inactive); in test [8] (at 0.313 µM, OCI-C5x cells, with rucaparib 10 µM, 100% = cells with rucaparib alone) it was 109% (inactive); in test [8] (at 0.313 µM, OCI-C5x cells, without rucaparib), 125% (inactive); in test [8] (at 0.313 µM, OCI-P5x cells, with rucaparib 20 µM, 100% = cells with rucaparib alone), 79.9% (active); in test [8] (at 0.313 µM, OCI-P5x cells, without rucaparib) it was 107% (inactive). The viability in test [8] (at 1.25 µM, OCI-C5x cells, with rucaparib 10 µM, 100% = cells with rucaparib alone) was 123% (inactive); in test [8] (at 1.25 µM, OCI-C5x cells, without rucaparib), 144% (inactive); in test [8] (at 1.25 µM, OCI-P5x cells, with rucaparib 20 µM, 100% = cells with rucaparib alone), 74.9% (active); in test [8] (at 1.25 µM, OCI-P5x cells, without rucaparib), 109% (inactive); in test [8] (at 5 µM, OCI-C5x cells, with rucaparib 10 µM, 100% = cells with rucaparib alone) it was 7.91% (active); in test [8] (at 5 µM, OCI-C5x cells, without rucaparib) it was 79% (active). Further, the viability is 53% (active) in test [8] (at 5 µM, OCI-P5x cells, with rucaparib 20 µM, 100% = cells with rucaparib alone) and 69.3% (active) in test [8] (at 5 µM, OCI-P5x cells, without rucaparib).
For `Cc1[nH]nc(C(F)(F)F)c1Cc1sc2c(c1C(=O)N1C[C@](C)(O)CO1)c(=O)n(C)c(=O)n2C(C)C`, the call in test [1], in test [2], in test [3] and in test [4] was inactive.
